From PubChem BioAssay
GPR151 activ: activators of human GPR151, primary screen, cell-based, PathHunter beta-arrestin, luminescence | G-protein coupled receptor 151 (Homo sapiens), Q8TDV0 | PathHunter beta-arrestin GPR151 cells | activation, % at 11.2 µM | actives 1% (n = 650,000); in the data active = activation above about 4.9%
Target sequence (Q8TDV0 whole entry, looked up): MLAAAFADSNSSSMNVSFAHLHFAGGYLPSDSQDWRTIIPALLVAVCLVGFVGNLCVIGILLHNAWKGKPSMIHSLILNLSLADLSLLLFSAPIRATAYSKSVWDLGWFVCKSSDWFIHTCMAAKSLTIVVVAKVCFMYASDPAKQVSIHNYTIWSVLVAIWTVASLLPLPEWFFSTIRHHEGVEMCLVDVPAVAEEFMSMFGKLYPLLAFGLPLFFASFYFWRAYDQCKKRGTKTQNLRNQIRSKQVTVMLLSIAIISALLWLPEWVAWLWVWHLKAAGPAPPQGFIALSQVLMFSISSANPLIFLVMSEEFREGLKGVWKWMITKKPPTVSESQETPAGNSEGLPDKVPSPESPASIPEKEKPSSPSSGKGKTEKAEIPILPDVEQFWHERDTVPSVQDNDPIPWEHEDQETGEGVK
MITF inh: MITF inhibitors, primary screen, biochemical, AlphaScreen, human; Microphthalmia-associated transcription factor (Homo sapiens), O75030; AlphaScreen MITF homodimerization, bead proximity signal; inhibition, % at 2.6 µM; actives 0.91% (n = 650,000); in the data active = inhibition above about 50%
TEAD-YAP block: TEAD-YAP interaction inhibition, primary screen, TEAD-YAP interaction inhibitor project, luminescence, HEK-TIYL cells. inhibition, % at 9.12 µM. TEAD-Gal4/YAP UAS-luciferase luminescence. actives 1.4% (n = 640,000); in the data active = inhibition above about 32%
FBW7 act: FBW7 E3 ligase activators, primary screen, biochemical, AlphaScreen, human; F-box/WD repeat-containing protein 7 (Homo sapiens), Q969H0; AlphaScreen FBW7–phospho-cyclin E peptide binding, activator screen; normalized activity (activation), % at 26.1 µM; actives 0.13% (n = 650,000); AID 1259310, 2017; in the data active = normalized activity above about 1.9%;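 note: purified mutant Fbw7 with reduced substrate affinity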
GPR151 conf act: GPR151 activators, triplicate retest, confirmation, cell-based, PathHunter beta-arrestin, luminescence; shares compounds with GPR151 activ; GPR151 PathHunter beta-arrestin cells, 90 min; % of EA-reagent control over plate median; activation, % at 11.2 µM; 6,700 tested, under 10 active; AID 1508609, 2020;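 active = mean percent activation across replicates above the confirmation screen cutoff of 4.91%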
GPR119 counter: GPR119 activators in beta-arrestin cells, counter-screen for GPR151 activator project, cell-based, PathHunter beta-arrestin, luminescence, triplicate. actives 0.3% (n = 6,700). shares compounds with GPR151 activ. 90 min; 0 = compound-well median, 100 = enzyme-acceptor control. activation, % at 11.2 µM;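 active = mean percent activation in the counterscreen above 29.09%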;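 note: counterscreen on off-target GPR119 to flag nonselective hits from the GPR151 activator screen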
Hits are given with their value; 0 = inactive; - = no result given; ! = not confirmed by another sample. Most compounds without a hit are left out; they make up all but 3.5% or so of the library.

SMILES | GPR151 activ | MITF inh | TEAD-YAP block | FBW7 act | GPR151 conf act | GPR119 counter
COCC(=O)NNC(=O)C(C)Oc1ccc(Cl)cc1Cl (stereo not drawn) | 5.0 | 0 | 0 | 0 | 0 | 0
COCCCNc1ncnc2ccc(Br)cc12 | 0 | 0 | 0 | 0 | - | -
O=C(CCCn1c(=O)oc2ccccc21)NNC(=O)COc1ccc(F)cc1 | 5.7 | 0 | 0 | 0 | 0 | 0
Cc1c(C(=O)NC(=S)Nc2ncccc2O)cccc1[N+](=O)[O-] | 5.4 | 0 | 0 | 0 | 0 | 0
CCCn1cc(SCC(=O)NC2CCCCC2)c2ccccc21 | 0 | 0 | 0 | 0 | - | -
CC(C)Oc1ccc(NC(=O)c2cccc(Cl)c2)cc1 | 0 | 0 | 0 | 0 | - | -
Cc1cccc(NC(=O)CSc2nc3c(c(=O)n2-c2ccc(F)cc2)SCC3)c1 | 6.5 | 0 | 0 | 0 | 0 | 0
CCOC(=O)CSc1nc(C2CC2)nc2sc(C)c(C)c12 | 0 | 0 | 0 | 0 | - | -
CCOc1ccc(C2Oc3c(cccc3OC)C=C2[N+](=O)[O-])cc1OC (stereo not drawn) | 0 | 0 | 0 | 0 | - | -
Nc1ccc(Oc2ccc(Br)cc2)cc1 | 11 | 0 | 0 | 0 | 0 | 0
CC/C(=N\N1CCN(c2ccccn2)CC1)c1ccc(O)cc1 | 0 | 0 | 0 | 0 | - | -
CN=c1scc(-c2ccccc2Br)n1/N=C/c1ccco1 | 0 | 0 | 0 | 0 | - | -
CCc1ccc(C(=O)Nn2c(-c3ccccn3)nc3ccccc3c2=O)cc1 | 0 | 0 | 0 | 0 | - | -
CCOC(=O)/C(N=Nc1sc(C(=O)OCC)c(C)c1C(=O)OCC)=C(\O)CCl | 6.7 | 0 | 0 | 0 | 0 | 0
COc1ccc(/C=C2\SC(=Nc3ccccc3F)NC2=O)c(OC)c1 | 0 | 0 | 0 | 0 | - | -
COc1ccc(S(=O)(=O)N(CC(=O)N2CCCC2)c2ccc(C)cc2)cc1 | 12 | 0 | 0 | 0 | 0 | 0
COc1ccc(Nc2nc(-c3c[nH]c4ccccc34)cs2)cc1 | 5.4 | 0 | 0 | 0 | 0 | 0
O=C(c1cc(-c2ccccc2)nc2ccccc12)N1CCN(c2ccccc2)CC1 | 0 | 0 | 0 | 0 | - | -
CN1CCN(/N=C(\NO)c2nonc2N)CC1 | 13! | 0 | 0 | 0 | 0 | 0
CCCCn1c(SCC(=O)NCc2ccccc2)nc2ccsc2c1=O | 0 | 0 | 0 | 0 | - | -
O=C(/C=C/c1ccccc1)NCCOC(=O)Nc1ccccc1 | 9.8 | 0 | 0 | 0 | 0 | 0
CC(C)NC(=O)C1CCCN(S(=O)(=O)c2cccs2)C1 (stereo not drawn) | 0 | 0 | 0 | 0 | - | -
CN(C)c1ccc2c(c1)OC(N)=C(C#N)C2c1ccc(F)cc1 (stereo not drawn) | 0 | 0 | 0 | 0 | - | -
NC(=O)C1CCN(CC(O)COc2ccccc2F)CC1 (stereo not drawn) | 0 | 0 | 0 | 0 | - | -
CC(C)C1N=C2c3ccccc3N=C(SCC(=O)NCCc3ccccc3)N2C1=O (stereo not drawn) | 5.8 | 0 | 0 | 0 | 0 | 0
SMILES | GPR151 activ | MITF inh | TEAD-YAP block | FBW7 act | GPR151 conf act | GPR119 counter
CC1CC(OC(=O)C(O)c2ccccc2)CC(C)(C)C1 (stereo not drawn) | 6.6 | 0 | 0 | 0 | 0 | 0
COC(=O)c1cccn2cc(-c3ccc(F)cc3)nc12 | 4.9 | 0 | 0 | 0 | 0 | 0
COC(=O)c1ccc(C(=S)NCC2(N3CCOCC3)CCCCC2)cc1 | 0 | 0 | 0 | 0 | - | -
Cc1nn(-c2ccc(F)cc2F)c(N)c1C1(O)C(=O)Nc2ccc(C(C)C)cc21 (stereo not drawn) | 0 | 0 | 0 | 0 | - | -
CC(=O)c1c(C)[nH]c(C(=O)OCC(=O)Nc2ccc(C)cc2[N+](=O)[O-])c1C | 0 | 0 | 0 | 0 | - | -
Cn1c(=O)c2c(ncn2CC(=O)N/N=C/c2ccc(C(F)(F)F)cc2)n(C)c1=O | 5.6 | 0 | 0 | 0 | 0 | 0
CS(=O)(=O)N1CCc2cc(S(=O)(=O)Nc3ccc(F)c(Cl)c3)ccc21 | 0 | 0 | 0 | 0 | - | -
COc1ccccc1OCC(=O)Nc1nc(-c2cccs2)c(NC(C)=O)s1 | 14 | 0 | 0 | 0 | 0 | 0
